Reference: the supplement of paper PMC6555819

Test system: RXRa homodimer (NR concentration 180 nM)
Experiment: PBM binding z-score (relative to random genomic background probes); higher = stronger binding; sequences stand for … in GC…GCGATTGACAGCGTAGAATGAAGG
In short: (§1)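 Binding buffer was PBS pH 7.4 with 2% milk, 0.02% Triton X-100, 1 mM DTT, 0.2 mg/mL BSA and 0.4 mg/ml salmon testes DNA. In it, ligand-free nuclear receptor dimers were incubated 1 h on custom Agilent 4×180K protein-binding microarrays carrying double-stranded probes. Antibodies against each partner (one per run) detected binding, and z-scores were calculated against random background probes after regression normalization of scanned fluorescence.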

| Sequence | PBM binding z-score |
| --- | --- |
| ATCGAAAGGACGAAGGTGAGTATACCCACCCGAA | 0.555 |
| ATCTTTAGGTAACAAGTTCAGTGAAAGAGAGGAC | 0.993 |
| CGTACTGGGCCATTCAGAGGTCATTGATCATATG | 3.95 |
| CGTCCAAGGTCAAAGATCAGTGAAGAGATGACGG | 6.79 |
| CGTGCTAGGTCAATGGTCAGCTAAAGCAGCTCGC | 2.31 |
| TAGCCTAGGTCATTGGGCCAGAATAGTACGCATC | 2.8 |
| TCGAGTAGGTTAGGGGCATGCAGAATGGCGTCGA | 0.663 |
| TGTCAAAGTTCAAAGGTAACGTGAGTATCCACAC | 7.77 |
| AGAATCAGGTTATACGTAGATCAGGGAAGAAAGT | 0.757 |
| CCTATTGGGCCATTCAGAGGTCATTGATCATATG | 3.41 |
| ACAGACAGGTGAGTGAAGGTAACTCCGCTGGACG | 0.41 |
| CCGACTGGGGCATAATGTTACCATAAGCCAGCCC | 0.021 |
| TAGCCTAGGACATTGGGCCAGTATAGTACGCATC | -0.0784 |
| CGAACTAGGTTATTGACAGGACAGTGAATAGTAA | 0.57 |
| TCTGCTAGGTTAACGATGGTCAGCTAATCTGCTA | 0.42 |
| CCTGCTAGGTCAATGGTCAGCTACAGCAGCTCGC | 2.49 |
| CGTCCAAGGTTAGCAGGTCAGTGAAAGCGACGTG | 2.04 |
| GGAACGAGGGCAAATTTGATAGCATCTGTCGACG | 0.93 |
| AGCTCTAGGTAACAAGTTCAGTGAAAGAGAGGAC | 0.551 |
| GATCCAGGGTCAAGGCCAGAGTACGCGTATTGAT | 6.11 |

| Sequence | PBM binding z-score |
| --- | --- |
| ATCTCTAGGTAAGTCTCAGTTCAGTGAAGAACGC | 0.0582 |
| CAGCCTAGGTCTGGGCCAGTATAGGAGGAACGTT | -0.703 |
| GCGACTGGGGCATCAGCATGTTACCATAACTTAA | 0.217 |
| GGTTACGGGTCAAAGGTTATAGCATGAATAGAAT | 9.23 |
| CCGACTGGGGCAAAGGTTACTATACTCAGTACGA | 2.8 |
| CGTCCAAGGTCTGCAGGTCAGTGAAAGCGACGTG | 0.794 |
| TATACAGGGTCAACGGCCAGAGTACGAATGTCGA | 6.28 |
| ACAGACAGGAGATGAAGGTAACTCAGGCTATCAT | -0.000835 |
| CCTTCCGGGTCACTGACAGGTTATAGCATTTGGA | 4.67 |
| CCTACCGGGCCAAGGTCATTGATCAGTCAAAGCA | 3.5 |
| CGTCCAAGGTCACTGCTAGGTCAGTGAAAGCATT | 5.2 |
| TCGAGTAGGTTAGTCGGGGCATTCACCCAACATA | 0.097 |
| ATCTCTAGGTGAGACTCAGTTCAGTGAAGAACGC | 0.00106 |
| CGTCCAAGTTCAAGGTCAGTGAAAGAGACTCGAA | 3.82 |
| CTCGAAAGATCGGTTGAGGTGAGTATACGGATAA | 0.118 |
| CAAACTAGGTCACGAAAGGTCATAGTCGAATGAC | 8.01 |
| ACTAGCAGGCCAATTTTGGGTCACTCAAACAAAG | 0.898 |
| CAGCCCAGGTCAGGGCCAGTATAGGAGGAACGTT | 2.25 |
| ATCGAAAGGTCGCGAGGTGAGTATACAGAAAGGC | 5.7 |
| CCAGACAGGTGTAAGGTAACTCAGTCTGGTACGC | -0.0847 |

Test system: THRa:RXRa (NR concentration 90 nM, RXRa partner concentration 90 nM)
Experiment: as above
In short: as §1

| Sequence | PBM binding z-score |
| --- | --- |
| ATCGAAAGGACGAAGGTGAGTATACCCACCCGAA | 0.23 |
| ATCTTTAGGTAACAAGTTCAGTGAAAGAGAGGAC | 2.13 |
| CGTACTGGGCCATTCAGAGGTCATTGATCATATG | 3.33 |
| CGTCCAAGGTCAAAGATCAGTGAAGAGATGACGG | 3.85 |
| CGTGCTAGGTCAATGGTCAGCTAAAGCAGCTCGC | 2.23 |
| TAGCCTAGGTCATTGGGCCAGAATAGTACGCATC | 2.66 |
| TCGAGTAGGTTAGGGGCATGCAGAATGGCGTCGA | 0.973 |
| TGTCAAAGTTCAAAGGTAACGTGAGTATCCACAC | 3.39 |
| AGAATCAGGTTATACGTAGATCAGGGAAGAAAGT | 1.17 |
| CCTATTGGGCCATTCAGAGGTCATTGATCATATG | 3.37 |
| ACAGACAGGTGAGTGAAGGTAACTCCGCTGGACG | 1.29 |
| CCGACTGGGGCATAATGTTACCATAAGCCAGCCC | -0.493 |
| TAGCCTAGGACATTGGGCCAGTATAGTACGCATC | 0.281 |
| CGAACTAGGTTATTGACAGGACAGTGAATAGTAA | 1.27 |
| TCTGCTAGGTTAACGATGGTCAGCTAATCTGCTA | 1 |
| CCTGCTAGGTCAATGGTCAGCTACAGCAGCTCGC | 2.19 |
| CGTCCAAGGTTAGCAGGTCAGTGAAAGCGACGTG | 2.07 |
| GGAACGAGGGCAAATTTGATAGCATCTGTCGACG | 0.959 |
| AGCTCTAGGTAACAAGTTCAGTGAAAGAGAGGAC | 1.49 |
| GATCCAGGGTCAAGGCCAGAGTACGCGTATTGAT | 3.65 |

| Sequence | PBM binding z-score |
| --- | --- |
| ATCTCTAGGTAAGTCTCAGTTCAGTGAAGAACGC | 1.07 |
| CAGCCTAGGTCTGGGCCAGTATAGGAGGAACGTT | -0.77 |
| GCGACTGGGGCATCAGCATGTTACCATAACTTAA | 0.125 |
| GGTTACGGGTCAAAGGTTATAGCATGAATAGAAT | 4.06 |
| CCGACTGGGGCAAAGGTTACTATACTCAGTACGA | 1.44 |
| CGTCCAAGGTCTGCAGGTCAGTGAAAGCGACGTG | 1.12 |
| TATACAGGGTCAACGGCCAGAGTACGAATGTCGA | 3.46 |
| ACAGACAGGAGATGAAGGTAACTCAGGCTATCAT | 1.03 |
| CCTTCCGGGTCACTGACAGGTTATAGCATTTGGA | 3.67 |
| CCTACCGGGCCAAGGTCATTGATCAGTCAAAGCA | 3.58 |
| CGTCCAAGGTCACTGCTAGGTCAGTGAAAGCATT | 4.48 |
| TCGAGTAGGTTAGTCGGGGCATTCACCCAACATA | 1.31 |
| ATCTCTAGGTGAGACTCAGTTCAGTGAAGAACGC | 0.954 |
| CGTCCAAGTTCAAGGTCAGTGAAAGAGACTCGAA | 3.56 |
| CTCGAAAGATCGGTTGAGGTGAGTATACGGATAA | 3.31 |
| CAAACTAGGTCACGAAAGGTCATAGTCGAATGAC | 5.09 |
| ACTAGCAGGCCAATTTTGGGTCACTCAAACAAAG | 2.34 |
| CAGCCCAGGTCAGGGCCAGTATAGGAGGAACGTT | 2.73 |
| ATCGAAAGGTCGCGAGGTGAGTATACAGAAAGGC | 3.45 |
| CCAGACAGGTGTAAGGTAACTCAGTCTGGTACGC | 1.59 |
